PLK1 PBD block – qHTS for Inhibitors of PLK1-PDB (polo-like kinase 1 - polo-box domain): Primary Screen; Plk1 PBD binding of FITC phosphopeptide, fluorescence polarization; Serine/threonine-protein kinase PLK1 (Homo sapiens), P53350; 2.8% of 360,000 active; Potency, µM, usual class: inhibitors; note: series mostly up to about 57 µM; nearly all actives have a fitted effect of over 65% in size
ALOX12 inh – Primary qHTS assay for inhibitors of human arachidonate 12S-lipoxygenase (ALOX12): Round 2 | purified 12hLO, xylenol orange hydroperoxide absorbance | Potency, µM (top dose mostly 108 µM), usual class: inhibitors | AID 1671190, 2021 | 1.1% of 580,000 active | Polyunsaturated fatty acid lipoxygenase ALOX12 (Homo sapiens), P18054
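Purified human 12hLO at 150 nM in 25 mM Hepes, 0.01% Triton X-100, pH 7.0, preincubated 15 min at room temperature with compound. Reaction started with 40 uM arachidonic acid, 30 min at room temperature. Hydroperoxide measured by Fe-xylenol orange, 573/405 nm absorbance ratio.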
BAZ2B inh – qHTS Assay for Inhibitors of BAZ2B. Bromodomain adjacent to zinc finger domain protein 2B (Homo sapiens), Q9UIF8. AlphaScreen BAZ2B-H3K14Ac peptide displacement. Potency, µM (series often up to 114 µM), usual class: inhibitors. 4.4% of 360,000 active. AID 504333, 2011; note: nearly all actives have a fitted effect of over 60% in size
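AlphaScreen displacement: compounds (up to 110uM) incubated 30 min at room temperature with a preformed 50 nM BAZ2B/50 nM biotinylated H3K14Ac peptide complex in PBS pH 7.4 with Tween-20. Donor and acceptor beads at 10 ug/mL final added, 20 min light-protected before reading.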
G9a inh – qHTS Assay for Inhibitors of Histone Lysine Methyltransferase G9a; Histone-lysine N-methyltransferase EHMT2 (Homo sapiens), Q96KQ7; G9a H3K9 monomethylation, AlphaScreen, 2 h; Potency, µM (series often up to 102 µM), hits mostly inhibitors; 8.8% of 350,000 active; note: nearly all actives have a fitted effect of over 75% in size
Target sequence (Q96KQ7 913-1193 limits assumed): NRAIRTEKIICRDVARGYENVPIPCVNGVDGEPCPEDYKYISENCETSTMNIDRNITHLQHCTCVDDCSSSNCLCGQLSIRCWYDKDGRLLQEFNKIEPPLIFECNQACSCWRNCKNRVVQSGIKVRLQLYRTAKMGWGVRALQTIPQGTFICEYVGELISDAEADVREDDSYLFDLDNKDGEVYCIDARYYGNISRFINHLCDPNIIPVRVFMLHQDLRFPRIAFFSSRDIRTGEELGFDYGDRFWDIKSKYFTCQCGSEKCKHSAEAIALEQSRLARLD
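AlphaScreen read-out: biotin-H3K9 peptide (500 nM) methylation by 20 nM enzyme with 20 uM SAM, 2 h at room temperature after 15 min compound preincubation; anti-monomethyl H3K9 antibody plus donor/acceptor beads, 10 min dark.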
HP1b chromo inh – HTS for Inhibitors of HP1-beta Chromodomain Interactions with Methylated Histone Tails; AlphaScreen HP1-beta / biotin-H3K9me3 peptide binding; Potency, µM (doses to about 114 µM), most hits filed as inhibitors; 0.56% of 390,000 active; note: nearly all actives have a fitted effect of over 70% in size
Target sequence (P83916 whole entry, looked up): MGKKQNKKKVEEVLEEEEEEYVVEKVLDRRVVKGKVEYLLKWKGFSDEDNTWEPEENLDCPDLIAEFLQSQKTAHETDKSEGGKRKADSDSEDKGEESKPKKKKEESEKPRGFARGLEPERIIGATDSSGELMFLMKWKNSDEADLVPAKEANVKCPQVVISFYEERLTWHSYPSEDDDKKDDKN
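AlphaScreen: HP1-beta (50 nM) preformed 30 min with biotin-H3(1-18)K9me3 peptide (50 nM) in PBS pH 7.4, 0.01% Tween-20. Compound added for 30 min at RT, then streptavidin donor/nickel chelate acceptor beads (10 ug/mL) for 30 min.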
JMJD2A Tudor – qHTS Assay for Inhibitors of JMJD2A-Tudor Domain; Lysine-specific demethylase 4A (Homo sapiens), O75164; AlphaScreen JMJD2A-Tudor / H3K4me3 peptide binding; Potency, µM (highest dose often 114 µM), actives largely listed as inhibitors; 4.4% of 390,000 active; note: nearly all actives have a fitted effect of over 50% in size
Hits are given with their value; i = inactive; ? = inconclusive; nt = no result shown; [ ] = another dose, or the depositor's remark. Hits are enriched below; roughly 9% of the tested compounds scored in any of these assays. Calls come from the whole dose curve; as a rule, active = well fitted curve in the direction sought with a large enough effect; inconclusive = small, poorly fitted or top-dose-only effect, or another doubt; inactive = no such curve, though single readings can be large; an effect the other way counts as inactive or inconclusive.

SMILES	PLK1 PBD block	ALOX12 inh	BAZ2B inh	G9a inh	HP1b chromo inh	JMJD2A Tudor
CC(=O)Nc1ccc(NC(=O)c2cc(=O)c3cc(Cl)ccc3o2)cc1	nt	i	nt	nt	nt	nt
CCc1ccc2cc(C)cc(C)c2n1	i	i	nt	nt	nt	nt
Cn1c(O)c(N=Nc2nc(-c3ccccc3)cs2)c2ccccc21	i	i	?	?	i	?
C#CCOCCOCCOCCNc1nc(N2CCN(C(=O)CCCCCCCCCCNC(=O)[C@H](CCCCN)n3cc(CCO)nn3)CC2)nc(N2CCN(C(=O)CCCCCCCCCCNC(=O)[C@H](CCCCN)n3cc(C[C@@H](C)CC)nn3)CC2)n1	i	nt	?	i[2.33 µM]	50µM	22µM
COc1ccccc1NS(=O)(=O)c1cc(NC(=O)Nc2ccc(Cl)cc2Cl)ccc1N1CCCCC1	?	i	i	3.5µM	?	i
CCc1ccc(NC(=O)C2CCN(C(=O)c3ncn4c3COC(c3ccc(OC)cc3)C4)CC2)cc1 (configuration not stated)	nt	i	nt	nt	nt	nt
COc1ccc(NC(=O)COc2coc(CN3CCc4ccccc4C3)cc2=O)cc1	i	i	i	i[0.501 µM]	i	i
CCOC(=O)C(=O)Cc1cccnn1	?	i	nt	nt	?	3.5µM
CCOC(=O)Cc1nnc2c(Nc3ccc(C)cc3)nc3nonc3n12	i	i	i	i[12.7 µM]	i	i
Cc1noc(C)c1CCC(=O)N1CCCC(CCC(=O)NCc2ccc(F)c(F)c2)C1 (configuration not stated)	i	i	i	?	?	100µM
CC1(C)SCC(C(=O)O)NC1=O (configuration not stated)	21µM	i	i	i	i	i
COc1cc(Cl)c(C)cc1N1C(=O)CN(Cc2ccccc2)C1=S	24µM	?	i	35µM	i	i
N#C/C(=C(\O)CCCl)c1ccccn1	nt	i	nt	nt	nt	nt
Cc1ccc(C(=O)NNC(=O)c2c3c(nc4ccccc24)CCCC3)cc1	nt	i	nt	nt	nt	nt
CCOc1ccc(Nc2ccc(N)c(S(=O)(=O)O)c2)cc1	?	?	nt	nt	50µM	56µM
CCC(c1nnnn1Cc1ccco1)N(Cc1cc2cc(C)cc(C)c2[nH]c1=O)CC1CCCO1 (configuration not stated)	3.4µM	?	?	?	?	i[11.4 µM]
Cc1cccc2sc(NC(=O)C3=NN(c4ccccc4)C(=O)CC3)nc12	i	i	i	50.1µM	i	i
CCOC(=O)C1CCCCN1C(=O)c1cnn(-c2nccc(-c3cc(C)sc3C)n2)c1C1CC1 (configuration not stated)	nt	i	nt	nt	nt	nt
C#CCOCCOCCOCCNc1nc(N2CCN(C(=O)C([C@@H](C)CC)n3cc(C(N)CC(C)C)nn3)CC2)nc(N2CCN(C(=O)[C@H](CCC(=O)O)n3cc(C(N)Cc4ccc(O)cc4)nn3)CC2)n1 (some centres not stated)	i	nt	?	?	i	79µM
O=C(O)c1csc(-c2cccs2)n1	i	?	i	79µM	i	i
Cc1cccc(NC(=O)COc2ccc3oc4c(c3c2)CCCC4)c1	nt	i	?	?	i	i
Cc1cccc(NC(=O)C2CCN(c3ncnc4c3nc3n4CCCCC3)CC2)n1	27µM	i	i	i	i	?
COc1ccc(N2CCN(C(=O)C3CCN(S(=O)(=O)c4cccs4)CC3)CC2)cc1	16.8µM	?	i	?	?	?
CCOC(=O)c1sc2ccccc2c1OC(=O)c1ccc(C)cc1	?	nt	i	i	i	i
COc1ccc(-c2csc3nc(C)nc(NCCCO)c23)cc1OC	nt	i	nt	nt	nt	nt
SMILES	PLK1 PBD block	ALOX12 inh	BAZ2B inh	G9a inh	HP1b chromo inh	JMJD2A Tudor
CCn1nc(C(=O)Nc2ccccc2N2CCCC2)c2ccccc2c1=O	i	?	39.8µM	25.1µM	?	35.5µM
COc1ccc(C)cc1S(=O)(=O)N1CCC(C)CC1	i	i	i	i	i	i
O=C(NCc1ccccc1CN1CCCC1)c1ccccc1Cl	nt	i	nt	nt	nt	nt
O=C(CSc1ccc([N+](=O)[O-])cn1)Nc1ccc2c(c1)OCO2	i	i	?	45µM	i	i
COc1ccc(-n2c(COc3cccc4cccnc34)nnc2SCC(=O)O)cc1	i	i	i	nt	i	i
Cc1[nH]n(-c2ccccc2)c(=O)c1CCO	i	i	i	nt	i	i
COc1ccc(CN2C=C3C(=O)C(C)(OC(=O)C4CCCC4)C(=O)C=C3C=C2c2ccsc2)cc1 (configuration not stated)	i	?	?	?	i	?
CSc1ccccc1C(=O)NCC(c1ccco1)N(C)C (configuration not stated)	i	i	i	40µM	i	i
CCN(CC)CCN1C(=O)C(O)=C(C(=O)c2ccc(C)o2)C1c1ccccn1 (configuration not stated)	i	nt	nt	nt	i	i
CC(=O)NCCNc1nc2cc(-c3ccc(C(=O)N4CCN(C)CC4)cc3)sc2c(=O)n1C	i	?	nt	nt	nt	nt
COc1ccc(C)cc1Nc1n[n+](-c2ccccc2)c(-c2ccc(NC(C)=O)cc2)s1	i	i	?	32µM	i	i
CCCN(CCC)C(=O)c1ccc2c(c1)N(Cc1ccccc1)C(=O)CS2=O (configuration not stated)	27µM	i	i	i	i	i
CCCC(=O)NC(=S)Nc1sc2c(c1C(N)=O)CCC2	?	?	i	7.9µM	i	i
Cc1ccc(NC(=O)C2=C(c3ccccc3)NC(=S)NC2c2ccc(Cl)cc2)cc1 (configuration not stated)	nt	35µM	nt	nt	nt	nt
CCSc1nnc(NC(=O)CSc2nccn2-c2cc(C)cc(C)c2)s1	i	i	?	?	i	i
O=C(N/N=C/c1ccc([N+](=O)[O-])o1)c1cc2c(ccc3ccccc32)o1	15µM	i	56µM	nt	i	?
O=C(CSc1nnc(NC(=O)c2cccc(F)c2)s1)NCC1CCCO1 (configuration not stated)	i	i	i	nt	i	i
CCOc1cc(C=O)ccc1OCC(=O)N1CCCC1	i	i	i	i	i	i
O=C(CSc1ccccc1C(=O)O)NC12CC3CC(CC(C3)C1)C2	30µM	i	i	i	i	?
Cc1cccc(C)c1NC(=S)NC(C)(C)CO	i	i	i	?	i	i
Cc1ccc(C(=O)NCc2cccs2)cc1N	nt	i	nt	nt	nt	nt
O=C(c1cc(-c2ccccc2Cl)nc2ccccc12)N1CCN(c2ccccc2O)CC1	i	?	i	56µM	i	i
CCN1C(=O)N[C@@H](CCc2ccccc2)[C@H](C(C)=O)[C@H]1C	i	?	nt	nt	i	i
COc1ccc(NC(=O)CN(C)C(=O)Cc2c[nH]c3ccccc23)cc1	i	?	i	i	i	i
O=C(CCNC(=O)c1ccc([N+](=O)[O-])cc1)NCC1COc2ccccc2O1 (configuration not stated)	i	i	i	50.1µM	i	i
Cc1cc(C(=O)OCC(=O)N2CC(=O)Nc3ccccc32)c(C)n1-c1ccccc1	i	i	50.1µM	?	?	56.2µM
CCCCOC(=O)c1sc2nc(N3CCOCC3)c3c(c2c1N)CC(C)(C)OC3	i	i	i	i[12.7 µM]	i	i

From PubChem BioAssay
